{
  "source": "paper PMC4336329",
  "about": "(PLoS ONE, 2015)",
  "note": "The whole screen tested about 310,000 compounds, of which about 2,200 (0.71%) showed an effect of 50% or more. The effect is printed as a negative number. This is one part of a sample in which strong results are shown more often than they occur.",
  "data": [
    {"target": "human ether-à-go-go-related gene (hERG) potassium channel (human, UniProt Q12809)", "sequence (Q12809 whole entry, looked up)": "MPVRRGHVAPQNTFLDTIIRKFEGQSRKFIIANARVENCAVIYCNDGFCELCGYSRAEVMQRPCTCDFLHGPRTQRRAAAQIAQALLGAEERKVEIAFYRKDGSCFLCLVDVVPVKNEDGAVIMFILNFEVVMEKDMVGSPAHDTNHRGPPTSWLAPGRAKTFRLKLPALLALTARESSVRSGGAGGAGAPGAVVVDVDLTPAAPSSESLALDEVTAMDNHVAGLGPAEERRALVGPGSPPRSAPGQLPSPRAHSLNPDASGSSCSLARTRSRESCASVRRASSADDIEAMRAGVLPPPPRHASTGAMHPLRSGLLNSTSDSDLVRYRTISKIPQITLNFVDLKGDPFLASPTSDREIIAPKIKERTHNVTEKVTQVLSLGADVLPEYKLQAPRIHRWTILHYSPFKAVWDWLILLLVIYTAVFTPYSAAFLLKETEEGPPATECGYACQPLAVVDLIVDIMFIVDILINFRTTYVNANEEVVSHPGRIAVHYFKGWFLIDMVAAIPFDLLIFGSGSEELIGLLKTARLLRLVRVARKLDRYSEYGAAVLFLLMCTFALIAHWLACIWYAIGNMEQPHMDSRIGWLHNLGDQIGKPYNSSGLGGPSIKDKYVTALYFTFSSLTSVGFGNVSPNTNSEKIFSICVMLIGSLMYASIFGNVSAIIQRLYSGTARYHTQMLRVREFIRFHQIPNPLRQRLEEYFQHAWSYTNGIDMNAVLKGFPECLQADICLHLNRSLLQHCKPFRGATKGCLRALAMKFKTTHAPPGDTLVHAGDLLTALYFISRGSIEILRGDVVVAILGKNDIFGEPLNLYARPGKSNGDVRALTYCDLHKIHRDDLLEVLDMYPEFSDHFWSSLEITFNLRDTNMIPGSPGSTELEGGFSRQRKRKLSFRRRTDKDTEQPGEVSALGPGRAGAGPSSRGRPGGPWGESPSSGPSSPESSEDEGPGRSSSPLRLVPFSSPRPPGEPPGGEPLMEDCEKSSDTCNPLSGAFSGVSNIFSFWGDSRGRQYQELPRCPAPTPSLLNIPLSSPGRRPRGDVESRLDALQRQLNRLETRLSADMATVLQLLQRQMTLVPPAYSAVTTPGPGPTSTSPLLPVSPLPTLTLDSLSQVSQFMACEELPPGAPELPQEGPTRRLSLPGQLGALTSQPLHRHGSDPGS", "assay": "primary screen, population patch clamp on CHO cells stably expressing hERG; higher = less effect of the substance", "protocol": "Briefly, Chinese hamster ovary (CHO) cells stably expressing the hERG channel were dislodged from tissue culture flasks and dispensed into PPC plates. […] During the recording, background leak currents were estimated by a 100 ms step to -80 mV from an initial holding potential of -70 mV and subtracted from the subsequent current measurement. The campaign was conducted in two phases using slight differences in recording protocol. In the first phase, the initial voltage pulse used a 100 ms step to -30 mV from a holding potential of -70 mV, a 2 s conditioning step to +25 mV, and a 2 s test step to -30 mV. During the second phase of the screen, the potential during the conditioning step was raised to +45 mV. In both phases of the campaign, a secondary voltage pulse was applied using the same parameters as the second phase initial pulse. The initial and secondary pulses were applied in the absence of compound, and upon application of 1 μM and 10 μM test concentrations. Small molecule effects on hERG current density were quantified by […].", "units": {"hERG current change (%, negative = inhibition) at 1uM": "%"}, "values": [
      {"smiles": "N=c1c(C(=O)NCCN2CCOCC2)cc2c(=O)n3ccccc3nc2n1Cc1ccc(F)cc1", "hERG current change (%, negative = inhibition) at 1uM": -19.2},
      {"smiles": "CC(CCc1ccc(O)cc1)NCc1ccc(Cl)cc1Cl", "note": "(stereo not shown)", "hERG current change (%, negative = inhibition) at 1uM": -10.9},
      {"smiles": "CCOc1cc(NC(=O)c2ccccn2)c(OCC)cc1NC(=O)c1ccc(OC)cc1", "hERG current change (%, negative = inhibition) at 1uM": 3.95},
      {"smiles": "Cc1cccc2cc(C#N)c(NCCNC(=S)NCCCN3CCOCC3)nc12", "hERG current change (%, negative = inhibition) at 1uM": 4.84},
      {"smiles": "CCOC(=O)/C(C#N)=N/Nc1ccccc1C#N", "hERG current change (%, negative = inhibition) at 1uM": 11.2},
      {"smiles": "O=c1nc2ccccc2c2n1CC(CN1CCN(c3ccccc3F)CC1)N2", "note": "(stereo not shown)", "hERG current change (%, negative = inhibition) at 1uM": -20.7},
      {"smiles": "Cc1cccn2c(=O)c3cc(C(=O)NCc4ccco4)c(=N)n(CCc4ccccc4)c3nc12", "hERG current change (%, negative = inhibition) at 1uM": -82.2},
      {"smiles": "O=C(Nc1ccnn1C1CCN(C2CCOCC2)CC1)c1cccc(F)c1", "hERG current change (%, negative = inhibition) at 1uM": 1.92},
      {"smiles": "CCN(CC)CCOC(=O)CCc1cccc2ccccc12.O=C(O)C(=O)O", "hERG current change (%, negative = inhibition) at 1uM": -3.77},
      {"smiles": "CCOC(=O)c1oc2ccccc2c1CN1CCOCC1.Cl", "hERG current change (%, negative = inhibition) at 1uM": -5.9},
      {"smiles": "Cc1ccc(N/C(N)=N/c2nc(C)cc(C)n2)cc1", "hERG current change (%, negative = inhibition) at 1uM": -24.7},
      {"smiles": "CN1CCN(c2nc(-c3cccs3)nc3ccccc23)CC1", "hERG current change (%, negative = inhibition) at 1uM": -55},
      {"smiles": "COC(=O)C1=C(c2ccc(F)cc2OCc2ccccc2)C[C@@H]2CC[C@H]1N2C(=O)NCCNC(C)=O", "hERG current change (%, negative = inhibition) at 1uM": 16.4},
      {"smiles": "O=C(CN1CCC(n2nnc3ccccc32)CC1)NCc1cccs1", "hERG current change (%, negative = inhibition) at 1uM": -47.3},
      {"smiles": "C/C=C/c1ccc(OCCCNC)c(OC)c1.O=C(O)C(=O)O", "hERG current change (%, negative = inhibition) at 1uM": -10.9},
      {"smiles": "COC(=O)C1=C(c2cc3ccccc3s2)C[C@@H]2CC[C@H]1N2C(=O)NCCCOC(C)C", "hERG current change (%, negative = inhibition) at 1uM": 2.84},
      {"smiles": "COC(=O)C1CCN(Cc2cc(=O)oc3cc(OC)ccc23)CC1", "hERG current change (%, negative = inhibition) at 1uM": -1.21},
      {"smiles": "CCOC(=O)N1CCC(NC(=O)C2CCCN(Cc3nc(-c4cccc(Cl)c4)oc3C)C2)CC1", "note": "(stereo not shown)", "hERG current change (%, negative = inhibition) at 1uM": -50.4},
      {"smiles": "Cc1cc(C)nc(/N=C2\\NC(=O)CC3C(=O)NCCN23)n1", "note": "(stereo not shown)", "hERG current change (%, negative = inhibition) at 1uM": 13.1},
      {"smiles": "O=C(/C=C/c1ccc(Cl)cc1)N1CCN(c2ccc(Cl)cc2[N+](=O)[O-])CC1", "hERG current change (%, negative = inhibition) at 1uM": -81.4},
      {"smiles": "CCCCn1cnc2c(c(-c3ccccc3)c(-c3ccccc3)n2Cc2ccco2)c1=N", "hERG current change (%, negative = inhibition) at 1uM": -45.6},
      {"smiles": "COc1cc(C(=O)Nc2ccc3nc4n(c(=O)c3c2)CCCCC4)cc(OC)c1OC", "hERG current change (%, negative = inhibition) at 1uM": -1.94},
      {"smiles": "CC(C)CCN1CCN(CCCc2ccccc2)CC1CCO", "note": "(stereo not shown)", "hERG current change (%, negative = inhibition) at 1uM": -1.8},
      {"smiles": "COc1ccc(C(=O)C2CCCN(Cc3cnc(N4CCOCC4)s3)C2)cc1F", "note": "(stereo not shown)", "hERG current change (%, negative = inhibition) at 1uM": -17.9},
      {"smiles": "COc1ccc(CCC(C)NCc2cccc(Br)c2)cc1", "note": "(stereo not shown)", "hERG current change (%, negative = inhibition) at 1uM": -32.1},
      {"smiles": "COc1ccc(CCc2nc(-c3cccs3)no2)cc1", "hERG current change (%, negative = inhibition) at 1uM": 5.28},
      {"smiles": "Cc1cc(C)c2cc(C#N)c(SCC(=O)NCC3CCCO3)nc2c1", "note": "(stereo not shown)", "hERG current change (%, negative = inhibition) at 1uM": -2.04},
      {"smiles": "O=C(NCC1CCCO1)C(c1ccncc1)N(Cc1ccc(F)cc1)C(=O)CN1C(=O)c2ccccc2S1(=O)=O", "note": "(stereo not shown)", "hERG current change (%, negative = inhibition) at 1uM": -51.2},
      {"smiles": "COc1ccc(/C=C/CN2CCC(Oc3ccc(C(=O)N4CCCCC4)cc3)CC2)cc1", "hERG current change (%, negative = inhibition) at 1uM": -15.6},
      {"smiles": "CC(C(=O)N1CCN(c2ccccc2)CC1)N1C(=O)C2CC=CCC2C1=O", "note": "(stereo not shown)", "hERG current change (%, negative = inhibition) at 1uM": 10.3},
      {"smiles": "Cc1ccccc1CC1(CO)CCCN(C(=O)c2cc(Cl)ccc2F)C1", "note": "(stereo not shown)", "hERG current change (%, negative = inhibition) at 1uM": 14.5},
      {"smiles": "Cc1ccc(C)c(N(C(=O)CNC(=O)c2ccco2)C(C(=O)NC2CCCCC2)c2ccncc2)c1", "note": "(stereo not shown)", "hERG current change (%, negative = inhibition) at 1uM": 7.2},
      {"smiles": "O=C(NCCN1CCN(c2ccccc2)CC1)c1cccn2c(=O)c3ccccc3nc12", "hERG current change (%, negative = inhibition) at 1uM": -10.8},
      {"smiles": "COc1cccc(CNC(=O)CCC2CCCN(c3cc(C)nc(N)n3)C2)c1", "note": "(stereo not shown)", "hERG current change (%, negative = inhibition) at 1uM": -18.3},
      {"smiles": "CCOc1ccc(Nc2nc(N)nc(CCl)n2)cc1", "hERG current change (%, negative = inhibition) at 1uM": 7.02},
      {"smiles": "COC(=O)CCNC(=O)Cc1c(C)n(C(=O)c2ccc(Cl)cc2)c2ccc(OC)cc12", "hERG current change (%, negative = inhibition) at 1uM": 8.1},
      {"smiles": "CCOC(=O)N1CCN(C(=O)C2CCCN(Cc3nc(-c4ccc(Cl)cc4)oc3C)C2)CC1", "note": "(stereo not shown)", "hERG current change (%, negative = inhibition) at 1uM": -57.7},
      {"smiles": "O=[N+]([O-])c1ccc(NC(=S)N/C(=N/CS(=O)(=O)c2ccccc2)c2ccccc2)cc1", "hERG current change (%, negative = inhibition) at 1uM": 11},
      {"smiles": "CCOC(=O)C1(CCOc2ccccc2)CCN(Cc2cc(OC)c(O)c(OC)c2)CC1", "hERG current change (%, negative = inhibition) at 1uM": -66.6},
      {"smiles": "Cc1ccc(SCCC(=O)NCCSCc2ccccc2C)cc1", "hERG current change (%, negative = inhibition) at 1uM": 10.1},
      {"smiles": "O=C(O)c1ccc(C[n+]2c(-c3ccccc3)csc2Nc2ccccc2)cc1.[Br-]", "hERG current change (%, negative = inhibition) at 1uM": 8.98},
      {"smiles": "C[n+]1c2n(c3ccccc31)N=C(c1ccc(Cl)cc1)CS2.[Br-]", "hERG current change (%, negative = inhibition) at 1uM": -51.9},
      {"smiles": "Cc1ccc(C(=O)COC(=O)C2C3C=CC(C3)C2C(=O)OCC(=O)c2ccc(C)c(C)c2)cc1C", "note": "(stereo not shown)", "hERG current change (%, negative = inhibition) at 1uM": 11.2},
      {"smiles": "Cc1cc(C)cc(N2C(=O)NC(=O)/C(=C\\c3cccn3-c3ccccc3)C2=O)c1", "hERG current change (%, negative = inhibition) at 1uM": -0.0202},
      {"smiles": "O=C(Cn1cc2c(n1)CCCC2)N1CCCC1", "hERG current change (%, negative = inhibition) at 1uM": 8.36},
      {"smiles": "COc1ccc(C(=O)C2CCCN(Cc3ccc(C)s3)C2)cc1OC", "note": "(stereo not shown)", "hERG current change (%, negative = inhibition) at 1uM": -32.5},
      {"smiles": "Cc1ccc(Cl)cc1N1CCN(C(=O)Cc2cn(C)c3ccccc23)CC1", "hERG current change (%, negative = inhibition) at 1uM": 13.8},
      {"smiles": "O=C(NCCCN1CCN(CCCNC(=O)c2cccc(Cl)c2)CC1)c1cccc(Cl)c1", "hERG current change (%, negative = inhibition) at 1uM": -74.5},
      {"smiles": "COc1ccc(/C=C(/NC(=O)c2ccc(OC)c(OC)c2)C(=O)NCCCn2ccnc2)cc1", "hERG current change (%, negative = inhibition) at 1uM": 15.5},
      {"smiles": "COc1cccc(CC2(CO)CCCN(Cc3cc(F)ccc3-n3cccn3)C2)c1", "note": "(stereo not shown)", "hERG current change (%, negative = inhibition) at 1uM": -85.1},
      {"smiles": "CO/N=C/c1ccc(N2CCN(C(=O)c3ccc(Cl)cc3Cl)CC2)c([N+](=O)[O-])c1", "hERG current change (%, negative = inhibition) at 1uM": -18.5},
      {"smiles": "Cc1cc(N2CCN(S(=O)(=O)c3ccc(Cl)c(Cl)c3)CC2)c2ccccc2n1", "hERG current change (%, negative = inhibition) at 1uM": 4.58},
      {"smiles": "O=C(COc1ccccc1)N1CCN(C2CCCC2)CC1.O=C(O)C(=O)O", "hERG current change (%, negative = inhibition) at 1uM": 8.65},
      {"smiles": "Cc1cnc(-c2nnc(N(C)C(=O)c3cccnc3)s2)cn1", "hERG current change (%, negative = inhibition) at 1uM": 10.2},
      {"smiles": "CN1CCN(CCCNC(=O)c2ccc(CSCc3cccc(Cl)c3)o2)CC1", "hERG current change (%, negative = inhibition) at 1uM": 1.54},
      {"smiles": "CCN(CC(=O)NCc1cccs1)C(=O)c1ccc(-c2cccc(C(F)(F)F)c2)o1", "hERG current change (%, negative = inhibition) at 1uM": -57.4},
      {"smiles": "CCN(CC)CCNC(C(=O)Nc1ccc([N+](=O)[O-])cc1Br)c1ccccc1", "note": "(stereo not shown)", "hERG current change (%, negative = inhibition) at 1uM": -86.5},
      {"smiles": "Oc1[nH]c2ccccc2c1C1=NCCCCC1", "hERG current change (%, negative = inhibition) at 1uM": 3.28},
      {"smiles": "COc1ccc(NC(=O)Cn2nnc(C(=O)NCCc3ccc(OC)c(OC)c3)c2N)c(OC)c1", "hERG current change (%, negative = inhibition) at 1uM": -1.5},
      {"smiles": "Cc1ccc2c(c1)CC1(CN2C)C(=O)NC(=O)N(C(C)C)C1=O", "note": "(stereo not shown)", "hERG current change (%, negative = inhibition) at 1uM": 19.3},
      {"smiles": "CCOc1ccc(N2C(=O)CC(n3nc(C)cc3C)C2=O)cc1", "note": "(stereo not shown)", "hERG current change (%, negative = inhibition) at 1uM": 3.53},
      {"smiles": "CN(C)CCCN(C(=O)c1cccs1)c1nc(-c2ccccc2)cs1", "hERG current change (%, negative = inhibition) at 1uM": -50.7},
      {"smiles": "COc1ccc(N(CC(=O)NCc2ccc(Cl)cc2)S(=O)(=O)c2c(C)n[nH]c2C)cc1", "hERG current change (%, negative = inhibition) at 1uM": 1.42},
      {"smiles": "Nc1nccnc1C(=O)N/N=C/c1ccco1", "hERG current change (%, negative = inhibition) at 1uM": 13.2}
    ]}
  ]
}
